For part of these data: Results with a measured potency or affinity are listed apart. Results filed as inconclusive are left out. The list shows a part of the results. Activity calls are given as the source filed them. Unless noted, the rule behind the calls is not given here.
Experiments:
[1] = cytotoxicity in PAX8-dependent RMG-1 cells, dose response, cell-based, cherry-pick (AID 687029;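 active = signal drop whose fitted half-maximal concentration is at most twice the top valid dose, in every test run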;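 note: cells exposed to compound for 96 hours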); conditions: RMG-1 viability, CellTiterGlo ATP luminescence, 96 h; series mostly up to 35 µM
[2] = cytotoxicity in IOSE-T80 ovarian epithelial cells, dose response, selectivity assay for PAX8 inhibitor project, cell-based, cherry-pick (AID 687032;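 active = fitted half-maximal concentration for viability loss no higher than twice the top valid dose, in every repeat run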;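 note: cells exposed to compound for 96 h before reading; 0% = neutral control wells and -100% = 2 µM mitoxantrone kill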); conditions: CellTiterGlo ATP luminescence, 96 h; series mostly up to 35 µM
[3] = non-specific cell cytotoxicity, dose response, cytotoxicity control for PAX8 inhibitor project, plate reader, dry powder samples (AID 743021); conditions: cell line, non-specific cytotoxicity counter-screen; series mostly up to 35 µM
[4] = inhibitors of CMV-promoter luciferase reporter, dose response, counter-screen for Pax8 inhibitor project, cell-based, HEK293, luminescence, dry powder (AID 743020;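 active = signal-lowering compounds whose fitted half-maximal concentration is at or below twice the top tested dose in every run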;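 note: HEK293 cells stably expressing the CMV luciferase reporter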); conditions: SteadyGlo luminescence, 24 h; series mostly up to 35 µM
[5] = IOSE-T80 ovarian epithelial cell cytotoxicity, dose response, cytotoxicity control for PAX8 inhibitor project, plate reader, dry powder samples (AID 743045); conditions: IOSE-T80 ovarian epithelial cells; series mostly up to 35 µM;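 note: 0% = neutral control median and -100% = positive control median; more negative values mean more cell killing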
[6] = IGROV1 ovarian cancer cell cytotoxicity, dose response, PAX8 inhibitor project, plate reader, dry powder samples (AID 743043); conditions: series mostly up to 35 µM;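 note: more negative means fewer viable cells or more cytotoxicity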
[7] = NIH:OVCAR-3 ovarian cancer cell cytotoxicity, dose response, PAX8 inhibitor project, plate reader, dry powder samples (AID 743044); conditions: NIH:OVCAR-3 ovarian cancer cell viability, hits give low values; at 4.2 µM unless noted
[8] = DNA binders by acridine orange displacement, dose response, counter-screen for EWS/Fli inhibitor project, biochemical, fluorescence polarization, cherry-pick (AID 720586;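 active = fitted curve reaches a 35% signal fall AC35 below twice the sample's top valid tested dose, actives reach about 48 µM in these data; inactive = the rest, including activity in the rising direction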;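 note: 0% = neutral control median and -100% = 10 µM mitoxantrone control median; lower polarization ratio signals compound binding to DNA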); conditions: salmon sperm DNA acridine orange fluorescence polarization; series mostly up to 68 µM

Measured: max activity

O=C(c1ccccc1)C(CN1CCCC1)c1ccccc1 (stereo unspecified)
inactive: [1] | [2] | [3]

CC1CC(C)CC(C)C(O)C(C#N)=CC=CCC(C2CCCC2C(=O)O)OC(=O)CC(O)C(C)C1 (stereo unspecified)
inactive: [1] | [4] | [3]

COc1ccc(CC2C(=O)NC(C)C(=O)N(C)C3C(=O)N(C)C(Cc4ccc(O)c(c4)Oc4ccc(cc4)C3O)C(=O)NC(C)C(=O)NC(C)C(=O)N2C)cc1 (stereo unspecified)
inactive: [1] | [2] | [3]

CN1C2CCC1/C(=C/c1ccccn1)C(=O)/C2=C\c1ccccn1
inactive: [1] | [2] | [3]

C[C@]12CC[C@H](O)C[C@H]1CC[C@@H]1[C@@H]2C[C@@H](O)[C@]2(C)[C@@H](C3=CC(=O)OC3)CC[C@]12O
inactive: [1] | [2] | [3]

COc1cc(C2c3cc4c(c(O)c3CC3COC(=O)C32)OCO4)cc(OC)c1OC (stereo unspecified)
inactive: [1] | [2] | [3]

O=C(Cc1ccncc1)N1CCCCN2[C@H](C1)[C@H](c1ccc(C#Cc3ccccc3F)cc1)[C@@H]2CO
inactive: [1] | [2] | [4] | [3] | [5]

C[C@@H]1O[C@@H](O[C@H]2C[C@@H](O)[C@]3(CO)[C@H]4[C@H](O)C[C@]5(C)[C@@H](C6COC(=O)C6)CC[C@]5(O)[C@@H]4CC[C@]3(O)C2)[C@H](O)[C@H](O)[C@H]1O (stereo partly specified)
inactive: [1] | [2] | [3]

COC(=O)C1=C(c2ccc(F)cc2OCc2ccccc2)C[C@@H]2CC[C@H]1N2C(=O)NCc1ccc(C)cc1
inactive: [1] | [4] | [3]

O=C(C1CC1)N1C[C@@H]2N[C@H](C1)[C@@H]2c1ccc(-c2ccncc2)cc1
inactive: [1] | [2] | [3]

O=C(Cc1cccnc1)N1CCCCN2[C@H](C1)[C@H](c1ccc(/C=C/c3ccccc3)cc1)[C@@H]2CO
inactive: [1] | [2] | [4] | [6] | [5]

CCC1CN2CCc3cc(OC)c(OC)cc3C2CC1CC1NCCc2c1[nH]c1ccc(O)cc21 (stereo unspecified)
inactive: [1] | [2] | [3]

COc1cccc(C(c2nnnn2Cc2ccccc2)N2CCC(n3c(=O)[nH]c4ccccc43)CC2)c1OC (stereo unspecified)
inactive: [1] | [2] | [3]

Cc1c(C(=O)c2cccc3ccccc23)c2cccc3c2n1[C@H](CN1CCOCC1)CO3
inactive: [1] | [4] | [3]

CC12CCC3C(CCC4(O)CC(O)CCC34C=O)C1(O)CCC2C1=CC(=O)OC1 (stereo unspecified)
inactive: [1] | [2] | [3]

CSCCC(c1nnnn1Cc1ccccc1)N1CCC(n2c(=O)[nH]c3ccccc32)CC1 (stereo unspecified)
inactive: [1] | [4] | [3]

O=C1NC2C(=CC(O)C(O)C2O)c2cc3c(cc21)OCO3 (stereo unspecified)
inactive: [1] | [4] | [3]

COc1ccc(C(c2nnnn2Cc2ccccc2)N2CCC(n3c(=O)[nH]c4ccccc43)CC2)cc1 (stereo unspecified)
inactive: [1] | [4] | [3]

COC1CC2C=C(C)C=CC=CC(=O)NC(c3ccccc3)CC=CCCC(O)CC(=O)C2=C1O (stereo unspecified)
inactive: [1] | [4]

COc1cccc(C(c2nnnn2-c2ccc3c(c2)OCCO3)N2CCC(n3c(=O)[nH]c4ccccc43)CC2)c1OC (stereo unspecified)
inactive: [1] | [2] | [3]

O=C1NC2C(O)C(O)C(O)C(O)C2c2cc3c(c(O)c21)OCO3 (stereo unspecified)
inactive: [1] | [2] | [3]

CC1CCC/C=C/C2CC(O)CC2C(O)/C=C/C(=O)O1 (stereo unspecified)
inactive: [1] | [2] | [3]

O=C(Cc1ccccn1)N1CCCCN2[C@@H](CO)[C@@H](c3ccc(-c4ccccc4F)cc3)[C@@H]2C1
inactive: [1] | [2] | [4] | [6] | [7] 31.6% [at 0.5 µM] | [5]

CC(=CCOc1ccc2ccc(=O)oc2c1)C1=CC(=O)C(C)(C)O1
inactive: [1] | [2] | [3]

COC(=O)C12OCC34C(CC5C(C)=C(O)C(=O)CC5(C)C3C(O)C1O)OC(=O)C(OC(=O)/C=C(\C)C(C)C)C24 (stereo unspecified)
inactive: [1] | [2] | [3]

C[C@]12CC[C@H](O)C[C@H]1CC[C@@H]1[C@@H]2CC[C@]2(C)[C@@H](C3=CC(=O)OC3)CC[C@]12O
inactive: [1] | [4] | [3]

O=C(Cc1cccnc1)N1CCCCN2[C@H](C1)[C@H](c1ccc(C#CC3CCCC3)cc1)[C@@H]2CO
not listed: [7] | [8]
inactive: all other assays above

Cc1ccc(OC(=O)N(C)C[C@@H]2OCc3ccccc3-c3c(n(C)c4ccccc34)C(=O)N([C@@H](C)CO)C[C@H]2C)cc1
inactive: [1] | [2] | [3] | [6] | [5]

COC1C(O)C(C)OC(OC2CCC3(C)C(CCC4C3C(O)CC3(C)C(C5=CC(=O)OC5)CCC43O)C2)C1O (stereo unspecified)
inactive: [1] | [2] | [3]

CC(=O)OC1CC(OC2C(O)CC(OC3C(O)CC(OC4CCC5(C)C(CCC6C5CCC5(C)C(C7=CC(=O)OC7)CCC65O)C4)OC3C)OC2C)OC(C)C1OC1OC(CO)C(O)C(O)C1O (stereo unspecified)
inactive: [1] | [2] | [3]

CC(C)(O)/C=C/C(=O)C(C)(O)C1C(O)CC2(C)C3CC=C4C(C=C(O)C(=O)C4(C)C)C3(C)C(=O)CC12C (stereo unspecified)
inactive: [2]

O=C(Cc1ccccn1)N1CCCCN2[C@@H](CO)[C@@H](c3ccc(-c4ccc(F)cc4)cc3)[C@@H]2C1
inactive: [2] | [6] | [7] 9.98% | [5]

O=C1NC(=O)N(CCc2ccc(F)cc2)C(=O)/C1=C/C=C/c1ccccc1
inactive: [8]

C[C@]12CC[C@H](O)C[C@H]1CC[C@@H]1C2CC[C@]2(C)[C@@H](C3=CC(=O)OC3)[C@@H](O)C[C@]12O (stereo partly specified)
inactive: [8]

COc1ccc(-c2ccc([C@@H]3[C@@H](CO)N4CCCCN(C(=O)Cc5ccccc5)C[C@H]34)cc2)cc1
inactive: [6] | [7] -18.2% [at 35 µM] | [5]

Reference: PubChem BioAssay
